PubChem BioAssay (NCI)
The panel holds about 83,000 compounds, 20% with a hit somewhere; the sample as a whole holds those more often.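 Note: values are percent growth. 100 is the growth of untreated cells, values between 100 and 0 indicate rising inhibition; between -100 and 0 indicates cell death.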 The source made the active and inactive calls. How the source made its calls: active means growth percent below 10; inactive means the rest.

The molecules below were run on SW-620 colon (assay: NCI-60 one-dose screen, 48 h (100 = growth as untreated, 0 = no growth, -100 = all killed)). Conditions: 10 µM unless noted.

Row | SMILES | growth
1 | CC1=CCC[C@@H]2C1(C)CC[C@H](C)[C@@]2(C)CC1=CC(=O)C(SC(C)(C)C)=CC1=O (some centres not stated) | 78.9% (inactive)
2 | C/C(=N\Nc1nc(C)cs1)c1cc2ccccc2o1 | 100% (inactive)
3 | COc1ccc(C2C(C#N)=C(N)Oc3c2sc2c(Br)cccc32)cc1 (configuration not stated) | 32% (inactive)
4 | C#Cc1cccc(Oc2ccc(NC(=O)CCl)cc2)c1 | 15.9% [8.25 µM] (inactive)
5 | O=C1CCC(C(=O)NN(c2ccccc2)c2ccccc2)N1 (configuration not stated) | 100% (inactive)
6 | CCC(CC)(N(CC(=O)O)CC(=O)O)C(CC)(CC)N(CC(=O)O)CC(=O)O | 112% (inactive)
7 | CCCCN1C(=O)/C(=c2\sc3n(c2=O)NC2C(N=3)N(CC)C(=O)N2CC)c2ccccc21 (configuration not stated) | 36.2% (inactive)
8 | COc1ccc(C(c2cc(OC)c(OC)c(OC)c2)N2CCCC2)cc1 (configuration not stated) | 47.8% (inactive)
9 | Cc1ccc(C(=O)c2ccc(CC(=O)N/N=C/c3ccc(O)cc3O)n2C)cc1 | 42.2% (inactive)
10 | COc1ccc(NC(=O)c2sc3nc4c(cc3c2N)CCCC4)cc1 | 36.7% (inactive)
11 | COc1cc2c3c(c1O)-c1ccccc1[C@@H]1OC(=O)N(CC2)[C@H]31 | 105% (inactive)
12 | Cc1cccc(-n2c(C)nc3ccc(N4CCCNC4=O)cc3c2=O)c1 | 104% (inactive)
13 | CCN(CC)CCCNCc1cc(-c2ccccc2)nc2cc(Cl)ccc12 | -0.394% (active)
14 | Cn1c(O)c(C(/C=C/c2ccccc2)=Nc2ccccc2N)c(=O)n(C)c1=O | 106% (inactive)
15 | CC1COCC(C)N1C1=C(Cl)C(=O)c2ccccc2C1=O (configuration not stated) | 42.6% (inactive)
16 | CC(C)(C)c1cc(C=Nc2cccc(C(F)(F)F)c2)c(O)c(C(C)(C)C)c1 | 101% (inactive)
17 | Cn1cc(-c2csc(-c3cn(C(=O)OC(C)(C)C)c4ccccc34)n2)c2ccnc(Cl)c21 | 56.2% (inactive)
18 | CN1CCCc2cc(/C=C3/SC(=S)N(CCc4ccc(O)cc4)C3=O)ccc21 | 85% (inactive)
19 | COC(=O)C1=C(C)NC(C)=C(C(=O)OCC(C)C)C1c1ccccc1[N+](=O)[O-] (configuration not stated) | 29.4% (inactive)
20 | COc1ccc(OC)c(-c2cn3nc(-c4c[nH]c5ccc(Br)cc45)sc3n2)c1 | -3.33% (active)
21 | Clc1nn2c(Cn3cnc4c(NCc5ccccc5)ncnc43)nnc2c2ccccc12 | 48.2% (inactive)
22 | N#Cc1c(-c2ccccc2)nc2c(c(-c3ccccc3)nn2-c2ccccc2)c1-c1ccc(N2CCOCC2)cc1 | 45.6% (inactive)
23 | CC(O)c1ncc(/C=C2\SC(=S)N(Cc3ccccc3)C2=O)s1 (configuration not stated) | 90.3% (inactive)
24 | O=C(Nc1ccccc1O)c1ccccc1Nc1ccnc(C(F)(F)F)c1 | 102% (inactive)
25 | O=C(Cn1nnc([N+](=O)[O-])n1)c1ccccc1 | 91.1% (inactive)
26 | Cc1ccc(-c2nc(C(Cl)Cl)nc3cc(C)nn23)cc1 | -28.5% (active)
27 | O=C(N/N=C/c1ccc([N+](=O)[O-])cc1)c1ccc2nc(-c3ccc(Cl)cc3)[nH]c2c1 | 12.7% (inactive)

Each molecule was assayed on MCF7 breast in the same assay as above. Conditions: 10 µM unless noted.

Row | SMILES | growth
28 | COc1ccc(-c2cc(-c3ccc(OC)cc3)nc(NCCCNc3ccnc4cc(Cl)ccc34)n2)cc1 | -54.2% (active)
29 | Cn1cc(/C=C2/C(=O)Nc3ccccc32)c2ccccc21 | 69.2% (inactive)
30 | CC[C@H](CC[C@@H](C)[C@H]1CC[C@H]2[C@@H]3CC[C@@H]4CC(=O)/C(=C\c5ccncc5)C[C@]4(C)[C@H]3CC[C@]12C)C(C)C | 95.7% (inactive)
31 | CCOC(=O)c1c(-c2ccc(Cl)cc2)c(C#N)c2c(C#N)c(N)nn2c1N | 37.6% (inactive)
32 | CC1O[C@@H]2C[C@@](O)([C@H]1O)n1c3ccccc3c3c4c(c5c6ccccc6n2c5c31)C(=O)NC4=O (some centres not stated) | 22.3% (inactive)
33 | O=C1Nc2ccccc2/C1=C/c1cn(C[C@@H](O)Cn2c3ccccc3c(=O)c3ccccc32)c2ccccc12 | 45.9% (inactive)
34 | Cc1cscc(C)c1=S | 59.4% (inactive)
35 | Clc1nccc2c(-c3csc(-c4c[nH]c5ccccc45)n3)c[nH]c12 | 49.6% (inactive)
36 | Cc1ccc2[nH]c(-c3ccc(S(C)(=O)=O)cc3)c(/C=N/N=C(N)N)c2c1 | 64.6% (inactive)
37 | Nc1n[nH]c2ccc([C@@H]3Nc4cc5[nH]ncc5cc4[C@H]4C5CCC(C5)[C@@H]34)cc12 (some centres not stated) | 12.3% (inactive)
38 | Cc1[nH]c(C(=O)Nc2ccc(C(N)=O)cc2NC(C)C)c(Cl)c1Cl | 92% (inactive)
39 | COc1cc(C(=O)/C=C/c2ccc(N3CCN(C)CC3)cc2)cc(OC)c1OC | 96% (inactive)
40 | C#CCn1cnc2c(Nc3cccc(NC(=O)CCl)c3)ncnc21 | 14.1% (inactive)
41 | CC1=CCC[C@@H]2C1(C)CC[C@H](C)[C@@]2(C)CC1=CC(=O)C(SC(C)(C)C)=CC1=O (some centres not stated) | -61.1% (active)
42 | C/C(=N\Nc1nc(C)cs1)c1cc2ccccc2o1 | 74.2% (inactive)
43 | COc1ccc(C2C(C#N)=C(N)Oc3c2sc2c(Br)cccc32)cc1 (configuration not stated) | 13.1% (inactive)
44 | C#Cc1cccc(Oc2ccc(NC(=O)CCl)cc2)c1 | 13.5% [8.25 µM] (inactive)
45 | O=C1CCC(C(=O)NN(c2ccccc2)c2ccccc2)N1 (configuration not stated) | 98% (inactive)
46 | CCC(CC)(N(CC(=O)O)CC(=O)O)C(CC)(CC)N(CC(=O)O)CC(=O)O | 100% (inactive)
47 | CCCCN1C(=O)/C(=c2\sc3n(c2=O)NC2C(N=3)N(CC)C(=O)N2CC)c2ccccc21 (configuration not stated) | 25% (inactive)

Row | SMILES | growth
48 | COc1ccc(C(c2cc(OC)c(OC)c(OC)c2)N2CCCC2)cc1 (configuration not stated) | 64.1% (inactive)
49 | Cc1ccc(C(=O)c2ccc(CC(=O)N/N=C/c3ccc(O)cc3O)n2C)cc1 | 39.2% (inactive)
50 | COc1ccc(NC(=O)c2sc3nc4c(cc3c2N)CCCC4)cc1 | 19.2% (inactive)
51 | COc1cc2c3c(c1O)-c1ccccc1[C@@H]1OC(=O)N(CC2)[C@H]31 | 90% (inactive)
52 | Cc1cccc(-n2c(C)nc3ccc(N4CCCNC4=O)cc3c2=O)c1 | 97.8% (inactive)
53 | CCN(CC)CCCNCc1cc(-c2ccccc2)nc2cc(Cl)ccc12 | 23% (inactive)
54 | Cn1c(O)c(C(/C=C/c2ccccc2)=Nc2ccccc2N)c(=O)n(C)c1=O | 99% (inactive)
55 | CC1COCC(C)N1C1=C(Cl)C(=O)c2ccccc2C1=O (configuration not stated) | 50.8% (inactive)
56 | CC(C)(C)c1cc(C=Nc2cccc(C(F)(F)F)c2)c(O)c(C(C)(C)C)c1 | 97.7% (inactive)
57 | Cn1cc(-c2csc(-c3cn(C(=O)OC(C)(C)C)c4ccccc34)n2)c2ccnc(Cl)c21 | 33.3% (inactive)
58 | CN1CCCc2cc(/C=C3/SC(=S)N(CCc4ccc(O)cc4)C3=O)ccc21 | 72.2% (inactive)
59 | COC(=O)C1=C(C)NC(C)=C(C(=O)OCC(C)C)C1c1ccccc1[N+](=O)[O-] (configuration not stated) | 72.7% (inactive)
60 | COc1ccc(OC)c(-c2cn3nc(-c4c[nH]c5ccc(Br)cc45)sc3n2)c1 | 12.5% (inactive)
61 | Clc1nn2c(Cn3cnc4c(NCc5ccccc5)ncnc43)nnc2c2ccccc12 | 62.1% (inactive)
62 | N#Cc1c(-c2ccccc2)nc2c(c(-c3ccccc3)nn2-c2ccccc2)c1-c1ccc(N2CCOCC2)cc1 | 57.6% (inactive)
63 | CC(O)c1ncc(/C=C2\SC(=S)N(Cc3ccccc3)C2=O)s1 (configuration not stated) | 80.3% (inactive)
64 | O=C(Nc1ccccc1O)c1ccccc1Nc1ccnc(C(F)(F)F)c1 | 83.4% (inactive)
65 | O=C(Cn1nnc([N+](=O)[O-])n1)c1ccccc1 | 80.9% (inactive)
66 | Cc1ccc(-c2nc(C(Cl)Cl)nc3cc(C)nn23)cc1 | 20.6% (inactive)
67 | O=C(N/N=C/c1ccc([N+](=O)[O-])cc1)c1ccc2nc(-c3ccc(Cl)cc3)[nH]c2c1 | 0.723% (active)
